Screening data from PubChem.
MCF10A rerep – DNA re-replication induction in MCF 10a cells | MCF 10A DNA re-replication, Hoechst nuclear intensity, 48 h | Potency, µM (series often up to 46.1 µM), for the others: at the highest dose activity, positive = re-replication, hits mostly activators | hit rate 2.9% among 350,000 | AID 624296; also: % of control where 0% means no effect; nearly all actives have a fitted effect of over 50% in size
HT1080NT lethal – kills 2HG-producing HT-1080-NT fibrosarcoma cells; HT-1080-NT fibrosarcoma viability, CellTiter-Glo ATP luminescence, 48 h; Potency, µM (titrated, usually from 46.1 µM), without a hit: at the highest dose activity, negative = less viability, most hits filed as cytotoxic; hit rate 1.6% among 360,000; AID 686970;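 also: NT is the 2HG producing partner of a matched IDH1 knockdown line; 0% = DMSO-treated cells and -100% = media-only wells without cells; nearly all actives have a fitted effect of over 55% in size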
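Toxicity toward the 2HG-producing NT line was scored as %Activity, normalised to DMSO and no-cell wells, from CellTiter-Glo luminescence after 48 hours' treatment.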
SW480 rerep – induces DNA re-replication in SW480 colon adenocarcinoma cells. Potency, µM (top dose mostly 46.1 µM), for inactives: at the highest dose re-replication activation, hits mostly activators. hit rate 1.8% among 340,000. SW480 DNA re-replication, Hoechst DNA content imaging, 48 h; also: % of control where 0% means no effect; nearly all actives have a fitted effect of over 55% in size
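First, 250 cells per well were seeded. Next, compound or vehicle (23 nL) was pinned in, plates sat 48 hr at 37 C. Finally Hoechst was added for 40 min before fluorescence scanning.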
KB-3-1 tox – KB-3-1 parental cell cytotoxicity. KB-3-1 viability, CellTiter-Glo ATP luminescence, 72 h. Potency, µM (doses to about 46.1 µM), usual class: cytotoxic. hit rate 1.4% among 400,000; also: % is scaled to controls: 0 for no effect and ±100 for the full control effect; nearly all actives have a fitted effect of over 60% in size
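Cells are dispensed, compounds pinned in, plates held at 37 °C for 72 h, then CellTiter-Glo is added and luminescence read after 10 minutes. Cell line: parental KB-3-1 in phenol-red-free DMEM, 10% FBS.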
HT1080 IDH1KD tx – toxicity to HT-1080 IDH1 knockdown cells (counter line). HT-1080 IDH1 knockdown viability, ATP luminescence, 48 h. Potency, µM (series often up to 46.1 µM), for inactives: at the top dose activity, negative = toxicity, most hits filed as cytotoxic. hit rate 2% among 360,000. AID 686971;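 also: 0% = DMSO wells and -100% = cell-free medium wells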
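Assay cells: HT-1080 with IDH1 knockdown, 750 per well, RPMI/5% FBS. Exposure: 48 h at 37 °C following 2 h pre-incubation. Read: CellTiter-Glo luminescence; fitted concentration-response, curve class assigned.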
KB-V1 cytotox – KB-V1 MDR subline cytotoxicity | KB-V1 MDR cells viability, CellTiter-Glo, 72 h | Potency, µM (titrated, usually from 46.1 µM), usual class: cytotoxic | hit rate 3.4% among 400,000 | AID 1347076; also: % is scaled to controls: 0 for no effect and ±100 for the full control effect; nearly all actives have a fitted effect of over 60% in size
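qHTS viability screen in drug-selected KB-V1 MDR cells: 72 h compound treatment at 37 degrees C, ATP luminescence end point.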
* hit, by the source's call; i = inactive; ? = inconclusive; . = not tested or not shown. Shown are actives, neighbours in structure and some others; about 8% of the full set was active somewhere. Calls follow the shape of the dose curve; as a rule, active = well fitted curve in the direction sought with a large enough effect; inconclusive = small, poorly fitted or top-dose-only effect, or another doubt; inactive = no such curve, though single readings can be large; an effect the other way counts as inactive or inconclusive. Potency is read from the fitted curve at half-maximal effect.

SMILES	MCF10A rerep	HT1080NT lethal	SW480 rerep	KB-3-1 tox	HT1080 IDH1KD tx	KB-V1 cytotox
Cc1ccc(-n2nnnc2SCC(=O)Nc2cccnc2Cl)cc1	23%	-5%	?	i	-15%	i
O=C(Nc1ccc2c(c1)OCCO2)c1ccc2nccnc2c1	7.3µM*	-1%	1%	i	-6%	i
CCOC(=O)c1c(NC(=O)CCCOc2ccc(Cl)cc2)sc2c1CCC2	.	.	.	i	.	i
COc1cccc(NS(=O)(=O)c2ccc3c(c2)N(C)C(=O)CC(=O)N3C)c1	.	.	.	i	.	?
NCCCNc1ccc(Br)cn1	.	23%	.	.	5%	.
COc1ccc(Cl)cc1NC(=O)c1ccc2nc(Cc3ccccc3)oc2c1	.	.	.	i	.	i
COCc1cc(C)nc2sc(C(=O)Nc3ccc(OC)cc3)c(N)c12	?	6%	?	i	2%	i
CN(C(=O)CSc1nc2ccc(NC(=O)c3ccco3)cc2s1)c1ccccc1	.	.	.	i	.	i
O=c1oc(-c2ccccc2)nc2sc3c(c12)CCC3	-9%	4%	4%	i	8%	i
CC(C)c1ccc(OCc2nc(-c3ccccn3)no2)c(Br)c1	15µM*	-2%	-1%	i	-18%	i
COc1ccc(N2CCC(CNC(=O)Nc3ccccc3)C2)cc1 (stereo not drawn)	19%	1%	-15%	i	8%	16µM*
CC(C)CCN1C(=O)CCC1(C)C(=O)NC1CCCCCC1 (stereo not drawn)	-11%	17%	1%	i	-23%	18µM*
Cc1ccccc1C(=O)Nc1nnc(S(=O)(=O)N(C)Cc2ccc(Cl)cc2)s1	.	.	.	i	.	i
CCc1ccc(C2C(C#N)=C(N)C(C#N)(C#N)C3=CCC(C(C)(C)C)CC32)cc1 (stereo not drawn)	15µM*	-12%	8.2µM*	?	-25%	?
N#C/C(=C\c1cccc(Br)c1)C(=O)N1CCCCC1	23µM*	23µM*	?	?	16µM*	?
COc1ccc(-c2[nH]ncc2/C=C(/C#N)C(=O)NC2CCCCCC2)cc1	10µM*	18µM*	13µM*	?	?	i
CCOC(=O)C1(C)NC(c2cccs2)C2C(=O)N(c3ccc(OC)cc3)C(=O)C21 (stereo not drawn)	18µM*	15%	?	i	10%	i
CCOc1ccc(C2c3[nH]c4ccccc4c3CCN2C(=O)Cc2cccc(OCC)c2OCC)cc1 (stereo not drawn)	.	.	.	i	.	i
COc1cccc(CN2C(=O)CCC2(C)C(=O)NC2CCCCC2)c1 (stereo not drawn)	19%	0%	-2%	i	-2%	i
CCc1ccc2c(c1)C(=O)C(=O)N2CCS(=O)(=O)c1ccccc1	-8%	-8%	-6%	i	0%	i
COc1cc(/C=C2\CCC(C3CCCC3)C2=O)cc(OC)c1OC (stereo not drawn)	22%	7%	-5%	i	-1%	i
COCc1ccc(CN2CCC(C(=O)Nc3cccc(-c4cscn4)c3)CC2)o1	27%	3%	2%	i	-1%	i
O=C(CCl)N1N=C(c2ccco2)CC1c1cccs1 (stereo not drawn)	21µM*	?	3.3µM*	?	23µM*	23µM*
COc1ccc(C2=Nn3c(nnc3-c3ccccc3OC)SC2)cc1OC1CCOC1 (stereo not drawn)	1.3µM*	.	1µM*	0.65µM*	.	3.3µM*
COc1cc(-c2nccc3cc4c(cc23)OCO4)cc(OC)c1OC	15µM*	?	5.8µM*	4.1µM*	4.6µM*	5.2µM*
COc1ccc(-c2nc3sc(CCNC(=O)c4ccccc4C)c(C)n3n2)cc1	.	.	.	i	.	i
NC(Cc1ccc(Cl)cc1)c1csc(Nc2cc(Oc3ccccc3)ncn2)n1 (stereo not drawn)	.	18µM*	.	?	18µM*	?
Cc1nn2c(=O)cc(COC(=O)c3ccco3)nc2s1	.	.	.	i	.	i
FC(F)(F)c1cnc(NNC(=S)Nc2ccccc2Cl)c(Cl)c1	2%	?	1%	16µM*	?	?
